Results filed as inconclusive are left out. Values without a mark were called inactive. The source made the active and inactive calls. The call rests on the fitted dose curve; in most records, active means well fitted cell-killing curve with a large enough effect; inconclusive means small, poorly fitted or top-dose-only effect, or effect the other way; inactive means no such curve, though single readings can be large or run the other way.
test: Quantitative High-Throughput drug screen in 47 multiple myeloma cell lines against the NCATS MIPE library collection: OCIMY1_PLB cell viability assay (AID 1918979); details: OCI-MY1 myeloma viability, CellTiter-Glo ATP, 48 h; series mostly up to 45.8 µM; viability: at the top concentration; further: nearly all actives have a fitted effect of over 35% in size
Description: PI: Beverly A. Mock Ph.D.
Laboratory of Cancer Biology and Genetics,
Center for Cancer Research, National Cancer Institute,
National Institute of Health, Bethesda, Maryland
Drug resistance and disease progression are common in multiple myeloma (MM) patients, underscoring the need for new therapeutic combinations. […] We hypothesized that effective combinations would reduce MYC expression and enhance p16 activity. […] These preclinical data identify potentially useful drug combinations for evaluation in drug-resistant MM and reveal potential mechanisms of combined drug sensitivity.
Described herein is the primary MIPE qHTS used to cherrypick compounds. Validated compounds were then further tested for potential synergistic activiy.
[1] Peat TJ, Gaikwad SM, Dubois W, Gyabaah-Kessie N, Zhang S, Gorjifard S, Phyo Z, Andres M, Hughitt VK, Simpson RM, Miller MA, Girvin AT, Taylor A, Williams D, D'Antonio N, Zhang Y, Rajagopalan A, Flietner E, Wilson K, Zhang X, Shinn P, Klumpp-Thomas C, McKnight C, Itkin Z, Chen L, Kazandijian D, Zhang J, Michalowski AM, Simmons JK, Keats J, Thomas CJ, Mock BA. Drug combinations identified by high-throughput screening promote cell cycle transition and upregulate Smad pathways in myeloma. Cancer Lett. 2023 Aug 1;568:216284. doi: 10.1016/j.canlet.2023.216284. Epub 2023 Jun 24. PMID: 37356470; PMCID: PMC10408729.
SEQUENCE No. (e.g., 1, 2, 3, etc.); […] (e.g., Cells, Incubation, Reagent, etc.); VALUE and DESCRIPTION.
1; Cells; 5 uL; white, solid bottom 1536-well Greiner assay plate.
2; Compounds; 23 nL; Kalypsis pin tool (Wako USA) equipped with a 1536-well pin head to transfer to the assay plates.
3; Incubation; 48 hours; 37C incubation.
4; Reagent;5uL; CellTiter Glo (Promega).
5; Detector; 425V; Luminescence; Viewlux PerkinElmer.
NOTES (numbers refer to Sequence numbers above)
1. The cell-based screening methods employed in this study were like those previously published. Briefly, the corresponding myeloma cell lines were screened in 1,536-well plates with 500 cells, 5-uL per well for inhibition of cell viability (assessed by measuring ATP levels with CellTiterGlo).
2. NCATS MIPE 4.0 library of approved and investigational drugs were added using the Kalypsis pin tool. Wells treated with DMSO only for 100% viability and media only for 0% viability were used as controls.
3. The assay plates were covered and incubated for 48 hours in a 37C, 5% CO2 incubator with controlled humidity.
4. After 48 hours, CellTilter-GloTM luminescent substrate mix (Promega) reagent was added to the assay plate and plates we incubated for 5 min at room temperature.
5. Signal was measured as median relative luminescence units on a ViewLux (PerkinElmer) multiplate reader.
[1] Heske CM, Davis MI, Baumgart JT, Wilson K, Gormally MV, Chen L, Zhang X, Ceribelli M, Duveau DY, Guha R, Ferrer M, Arnaldez FI, Ji J, Tran HL, Zhang Y, Mendoza A, Helman LJ, Thomas CJ. Matrix Screen Identifies Synergistic Combination of PARP Inhibitors and Nicotinamide Phosphoribosyltransferase (NAMPT) Inhibitors in Ewing Sarcoma. Clin Cancer Res. 2017 Dec 1;23(23):7301-7311. doi: 10.1158/1078-0432.CCR-17-1121. Epub 2017 Sep 12. PMID: 28899971; PMCID: PMC6636827.
Potency means the concentration at half of the fitted maximal effect.

Q: Which “viability” value does the source give for `Cc1ccc2c(c1)c1c(n2CCc2ccc(C)nc2)CCN(C)C1` here?
A: 102%

Q: With `Cc1ccc(NC(=O)c2cccc(N(C)C)c2)cc1NC(=O)c1ccc(O)cc1` as the compound, how does the “viability” value read?
A: 89.3%

Q: For `C[C@]12CC[C@@H]3c4ccc(O)cc4CC[C@H]3[C@H]1[C@@H](O)[C@@H](O)[C@H]2O`, which “viability” value is on record?
A: 107%

Q: For `CN1CCN(c2ncc(-c3cc(Cl)cc(Cl)c3Cl)c(N)n2)CC1`, which “viability” value is on record?
A: 117%

Q: With `CCNC(=O)[C@H]1O[C@@H](n2cnc3c(N)nc(NCCc4ccc(CCC(=O)O)cc4)nc32)[C@H](O)[C@H]1O` as the compound, how does the “viability” value read?
A: 95.4%

Q: For `Oc1ccc(C=Cc2cc(O)cc(O)c2)cc1`, which “viability” value is on record?
A: 97.5%

Q: For `COc1cc([C@@H]2c3cc4c(cc3[C@@H](O[C@@H]3O[C@@H]5CO[C@@H](C)O[C@@H]5[C@H](O)[C@@H]3O)[C@H]3COC(=O)[C@H]23)OCO4)cc(OC)c1O`, which “viability” value is on record?
A: 99.2%

Q: With `CCOC(=O)c1c(CSc2ccccc2)n(C)c2cc(Br)c(O)c(CN(C)C)c12` as the compound, how does the Potency read?
A: 16.6 µM (active)

Q: For `CC1=C[C@@H]2[C@@H]([C@@H](O)C[C@@]3(C)[C@H]2C[C@@H](C)[C@]3(O)C(=O)CO)[C@@]2(C)Cc3cnn(-c4ccccc4)c3C=C12`, which Potency is on record?
A: 23.5 µM (active)

Q: For `CC1C(=O)OC2C(O)C34C5CC(C(C)(C)C)C36C(OC(=O)C6O)OC4(C(=O)O5)C12O` (stereo not given), which “viability” value is on record?
A: 97.2%

Q: Which “viability” value does the source give for `CC(C)(O)CC(=O)NCCn1ccc2ncnc(Nc3ccc(Oc4cccc(C(F)(F)F)c4)c(Cl)c3)c21` here?
A: 104%

Q: For `Clc1ccc(C2(c3ccc(-c4cn[nH]c4)cc3)CCNCC2)cc1`, which Potency is on record?
A: 23.5 µM (active)

Q: With `CNC(=O)c1cc(Oc2ccc(NC(=O)Nc3ccc(Cl)c(C(F)(F)F)c3)c(F)c2)ccn1` as the compound, how does the Potency read?
A: 23.5 µM (active)

Q: For `CCOC(=O)[C@H]1O[C@H]1C(=O)N[C@@H](CC(C)C)C(=O)NCCC(C)C`, which “viability” value is on record?
A: 101%

Q: With `COc1ccc(-c2oc3c(CC=C(C)C)c(O)cc(O)c3c(=O)c2O)cc1` as the compound, how does the “viability” value read?
A: 109%

Q: Which “viability” value does the source give for `COc1ccc(-c2cc3nccn3c(Nc3ncccc3C(N)=O)n2)cc1OC` here?
A: 98.3%

Q: For `O=C1NC(=O)C(c2cnc3ccccn23)=C1c1cn2c3c(cccc13)CN(C(=O)N1CCOCC1)CC2`, which “viability” value is on record?
A: 89.3%

Q: With `N#Cc1c(N(CC(=O)O)CC(=O)O)sc(C(=O)O)c1CC(=O)O` as the compound, how does the “viability” value read?
A: 130%

Q: Which “viability” value does the source give for `COc1ccc(C=CC(=O)Nc2ccccc2C(=O)O)cc1OC` here?
A: 128%

Q: With `O=[N+]([O-])c1ccc(Nc2ccccc2-c2ccccc2)c2nonc12` as the compound, how does the “viability” value read?
A: 107%

Q: With `CN(C)CCN(Cc1ccc(Cl)cc1)c1ccccn1` as the compound, how does the “viability” value read?
A: 95.5%

Q: For `COc1c(C)c2c(c(O)c1CC=C(C)CCC(=O)OCCN1CCOCC1)C(=O)OC2`, which Potency is on record?
A: 10.5 µM (active)

Q: For `CN[C@@H]1[C@@H](O)[C@@H](O[C@@H]2[C@@H](O)[C@H](O[C@H]3O[C@H](CN)[C@@H](O)[C@H](O)[C@@H]3O)[C@@H](N)C[C@@H]2NC(=O)[C@@H](O)CN)OC[C@]1(C)O`, which “viability” value is on record?
A: 109%

Q: With `C[C@@H]1O[C@@H](O[C@H]2CC[C@@]3(C)[C@H](CC[C@@H]4[C@H]3C[C@@H](O)[C@]3(C)[C@@H](C5=CC(=O)OC5)CC[C@]43O)C2)C[C@H](O)[C@@H]1O[C@H]1C[C@H](O)[C@H](O[C@H]2C[C@H](O)[C@@H](O)[C@@H](C)O2)[C@H](C)O1` (stereo in doubt) as the compound, how does the Potency read?
A: 0.241 µM (active)

Q: With `NCc1c[nH]c(=S)n1[C@H]1CCc2c(F)cc(F)cc2C1` as the compound, how does the “viability” value read?
A: 114%

Q: With `COc1cc(F)c(C(C)C)cc1-c1ccc(C(F)(F)F)cc1CN1C(=O)O[C@H](c2cc(C(F)(F)F)cc(C(F)(F)F)c2)[C@@H]1C` as the compound, how does the “viability” value read?
A: 115%

Q: For `COc1ccc2cc1Oc1ccc(cc1)C[C@H]1c3cc(c(OC)cc3CCN1C)Oc1c(OC)c(OC)cc3c1[C@H](C2)N(C)CC3`, which Potency is on record?
A: 18.7 µM (active)

Q: Which “viability” value does the source give for `CN1C(=O)C(Cc2c[nH]c3ccccc23)NC1=S` (stereo not given) here?
A: 117%

Q: Which Potency does the source give for `O=C(Nc1ncc(SCCN2CCCC2)s1)[C@]1(c2ccc(S(=O)(=O)C3CC3)cc2)C[C@@H]1C1CCCCC1` here?
A: 26.4 µM (active)

Q: Which Potency does the source give for `CO[C@H]1/C=C\O[C@@]2(C)Oc3c(C)c(O)c4c(O)c(c(C=NN5CCN(C6CCCC6)CC5)c(O)c4c3C2=O)NC(=O)C(C)=CC=C[C@H](C)[C@H](O)[C@@H](C)[C@@H](O)[C@@H](C)[C@H](OC(C)=O)[C@H]1C` here?
A: 9.35 µM (active)

Q: Which “viability” value does the source give for `Cc1cc(OCCCS(C)(=O)=O)cc(C)c1-c1cccc(COc2ccc3c(c2)OC[C@H]3CC(=O)O)c1` here?
A: 106%

Q: Which “viability” value does the source give for `O=C(Nc1cccc(C(F)(F)F)c1)Nc1cc(S(=O)(=O)NC2CC2)ccc1-c1ccsc1` here?
A: 97.4%

Q: With `CCC(=C(c1ccc(O)cc1)c1ccc(OCCNC)cc1)c1ccccc1` as the compound, how does the Potency read?
A: 23.5 µM (active)

Q: Which “viability” value does the source give for `Cc1ccc(C2=Nc3ccc(Cl)cc3OC2)cc1` here?
A: 121%

Q: Which “viability” value does the source give for `O=C1C(CCC(O)c2ccc(F)cc2)C(c2ccc(O)cc2)N1c1ccc(F)cc1` (stereo not given) here?
A: 113%

Q: With `C[C@]12C=CC(=O)C=C1CC[C@@H]1[C@@H]2[C@@H](O)C[C@@]2(C)[C@@H]1CC[C@]2(O)C(=O)CO` as the compound, how does the “viability” value read?
A: 96.7%

Q: With `Cc1ccccc1C(C(=O)NC1CCCCC1)N(C(=O)CNc1ccc(C#N)cc1)c1cccc(F)c1` (stereo not given) as the compound, how does the “viability” value read?
A: 130%

Q: With `COc1nccc(-c2c(-c3ccc(F)cc3)ncn2C2CCC(O)CC2)n1` (stereo not given) as the compound, how does the “viability” value read?
A: 85.6%

Q: Which Potency does the source give for `CNC1CCC(N(Cc2cccc(-c3ccncc3)c2)C(=O)c2sc3ccccc3c2Cl)CC1` (stereo not given) here?
A: 23.5 µM (active)

Q: With `CN1CC(=O)NC1=NC(=O)Nc1cccc(Cl)c1` as the compound, how does the Potency read?
A: 26.4 µM (active)
